Rows were chosen to be rich in hits. Some 3.2% of all compounds tested hit in one or more screens of this group.
Yp Topo-I inh: Y. pestis Topo-I inhibition via cleavage products; hit rate 0.064% among 360,000; activity, % at 10 µM; Y. pestis Topo-I cleavage product accumulation, plate reader; in the data active = activity above about 50%, passing the limit was not always enough
FBA Mtb inh: Mtb fructose-bisphosphate aldolase inhibition | inhibition, % at 1 µM | P9WQA3 | purified M. tuberculosis FBA, fluorescence read-out | hit rate 2.3% among 360,000; in the data active = inhibition above about 27%
TcdB inh: TcdB glycohydrolase inhibition | TcdB glycohydrolase enzymatic assay, plate reader | inhibition, % at 9.99 µM | hit rate 0.24% among 350,000 | AID 652162
PrPC surface inh: cell surface PrPC inhibition, primary TR-FRET screen; TR-FRET read-out; inhibition, % at 13.8 µM; hit rate 0.43% among 370,000; AID 720596; in the data active = inhibition above about 24%
GDH-TPI counter-1: inhibits GDH-TPI coupling enzymes, artifact for Mtb FBA screen. GDH-TPI coupled enzyme counterscreen, NADH absorbance. inhibition, % at 4.8 µM. hit rate 1.2% among 360,000; in the data active = inhibition above about 30%
Mtb FBA inh conf: Mtb FBA inhibition, confirmed; shares compounds with FBA Mtb inh; purified M. tuberculosis FBA, fluorescence read-out; inhibition, % at 1 µM; hit rate 78% among 5,600; AID 651616; in the data active = inhibition above about 27%
GDH-TPI counter-2: inhibits GDH-TPI coupling enzymes, flagging Mtb FBA hits; shares compounds with FBA Mtb inh; GDH-TPI coupled enzyme counterscreen, fluorescence; inhibition, % at 1 µM; hit rate 81% among 5,600
GDH-TPI DR: GDH-TPI dose response counter-screen for Mtb FBA. shares compounds with FBA Mtb inh. GDH-TPI coupled enzyme assay, fluorescence, artifact counterscreen. IC50, µM. hit rate 79% among 170. AID 652145; call rule not given here
A number is an active result. Cut-off read from the data, not from the text of the source, unless noted: active = inhibition above about 10%; inactive = the rest.

Results for C1=C[C@@H]2CCN(Cc3ccccc3)Cc3cccc(c32)C1 ?
Yp Topo-I inh: inactive; FBA Mtb inh: 28; TcdB inh: inactive; PrPC surface inh: inactive; GDH-TPI counter-1: inactive; Mtb FBA inh conf: active; GDH-TPI counter-2: active

Results for Cc1cc(-c2ccccc2)n2ncc(C#N)c2n1 ?
Yp Topo-I inh: inactive; FBA Mtb inh: 55; TcdB inh: inactive; PrPC surface inh: inactive; GDH-TPI counter-1: inactive; Mtb FBA inh conf: inactive; GDH-TPI counter-2: inactive

Results for CCOC(=O)Nc1sc(C)nc1-c1ccccc1 ?
Yp Topo-I inh: inactive; FBA Mtb inh: inactive; TcdB inh: inactive; PrPC surface inh: inactive; GDH-TPI counter-1: inactive

Results for COc1ccc(-c2sc3cc4c(cc3c2C#Cc2ccc(N)cc2)OCO4)cc1 ?
Yp Topo-I inh: inactive; FBA Mtb inh: 66; TcdB inh: inactive; PrPC surface inh: inactive; GDH-TPI counter-1: inactive; Mtb FBA inh conf: 70; GDH-TPI counter-2: 66

How did Cc1ccc(S(=O)(=O)Nc2ccc3c(c2)CC(=O)N([C@@H](C)CO)C[C@H](C)[C@H](CN(C)C(=O)Nc2ccc(F)cc2)O3)cc1 do in these assays?
TcdB inh: inactive

How did O=c1c(-c2ccccc2)c(O)c2ccccc2n1-c1ccccc1 do in these assays?
Yp Topo-I inh: inactive; FBA Mtb inh: 32; TcdB inh: inactive; PrPC surface inh: inactive; GDH-TPI counter-1: inactive; Mtb FBA inh conf: 87; GDH-TPI counter-2: 73

Results for CC(C)c1ccc(C(=O)Nc2ccc(CN3CCOCC3)cc2)cc1 ?
Yp Topo-I inh: inactive; FBA Mtb inh: 69; TcdB inh: inactive; PrPC surface inh: inactive; GDH-TPI counter-1: inactive; Mtb FBA inh conf: 196; GDH-TPI counter-2: 191

Results for Cc1ccc2c(N)c(C)ccc2c1 ?
Yp Topo-I inh: inactive; FBA Mtb inh: 49; PrPC surface inh: inactive; GDH-TPI counter-1: inactive; Mtb FBA inh conf: inactive; GDH-TPI counter-2: inactive

How did CCn1ccnc1CN(C)Cc1cn[nH]c1-c1ccc(F)cc1F do in these assays?
Yp Topo-I inh: inactive; FBA Mtb inh: 90.5; TcdB inh: inactive; PrPC surface inh: inactive; GDH-TPI counter-1: inactive; Mtb FBA inh conf: inactive; GDH-TPI counter-2: inactive

What do the screens show for `COc1ccc(C(=O)NCCNc2nc3cc(C)cc(C)c3cc2C#N)nc1`?
TcdB inh: inactive; PrPC surface inh: inactive

Results for O=c1cc(CN2CC=C(c3ccccc3)CC2)c2c(ccc3ccccc32)o1 ?
Yp Topo-I inh: inactive; FBA Mtb inh: 94; PrPC surface inh: inactive; GDH-TPI counter-1: inactive; Mtb FBA inh conf: 114; GDH-TPI counter-2: 100

How did Cc1cc(C)c2cc(C#N)c(NCCCNC(=O)c3cccnc3)nc2c1 do in these assays?
Yp Topo-I inh: inactive; FBA Mtb inh: 47; TcdB inh: inactive; PrPC surface inh: inactive; GDH-TPI counter-1: inactive; Mtb FBA inh conf: 32; GDH-TPI counter-2: 30

Results for Cc1ccc2[nH]c(-c3cccc(N)c3)cc2c1 ?
Yp Topo-I inh: inactive; FBA Mtb inh: 43; PrPC surface inh: inactive; GDH-TPI counter-1: inactive; Mtb FBA inh conf: 152; GDH-TPI counter-2: 128

What do the screens show for `COc1ccc(-c2cc3c(=O)n(CC(=O)NCc4cccnc4)nc(C)n3n2)cc1`?
Yp Topo-I inh: inactive; FBA Mtb inh: 28; TcdB inh: inactive; PrPC surface inh: inactive; GDH-TPI counter-1: inactive; Mtb FBA inh conf: inactive; GDH-TPI counter-2: 11

How did O=c1cc(CN2CCCC2)c2c(ccc3ccccc32)o1 do in these assays?
FBA Mtb inh: inactive; TcdB inh: inactive; PrPC surface inh: inactive

How did C=CCNc1nc(Nc2ccc(-c3nc4ccccc4o3)cc2)nc(N2CCOCC2)n1 do in these assays?
Yp Topo-I inh: inactive; FBA Mtb inh: 97; TcdB inh: inactive; PrPC surface inh: inactive; GDH-TPI counter-1: 35; Mtb FBA inh conf: inactive; GDH-TPI counter-2: inactive; GDH-TPI DR: 0.49

What do the screens show for `C[C@H]1CN([C@@H](C)CO)C(=O)c2cccc(NS(=O)(=O)c3ccc(Cl)cc3)c2O[C@@H]1CN(C)S(=O)(=O)c1ccccc1`?
TcdB inh: inactive

How did Cc1noc(C)c1NC(=O)N(C)C[C@@H]1Oc2ccc(NC(=O)NC3CCCCC3)cc2C(=O)N([C@H](C)CO)C[C@H]1C do in these assays?
TcdB inh: inactive

Results for Cc1cc(=O)oc2c3c(cc(OCC(=O)Nc4cccnc4)c12)OC(C)(C)CC3 ?
Yp Topo-I inh: inactive; FBA Mtb inh: inactive; TcdB inh: inactive; PrPC surface inh: inactive; GDH-TPI counter-1: inactive

How did Cc1ccc(C)c(S(=O)(=O)Nc2ccccc2C(=O)Nc2ccc(S(=O)(=O)Nc3ncccn3)cc2)c1 do in these assays?
Yp Topo-I inh: inactive; FBA Mtb inh: 106.5; TcdB inh: inactive; PrPC surface inh: inactive; GDH-TPI counter-1: inactive; Mtb FBA inh conf: active; GDH-TPI counter-2: active

Results for Cn1c(-c2ccc(Cl)nc2)nc2ccccc21 ?
Yp Topo-I inh: inactive; FBA Mtb inh: 37; TcdB inh: inactive; PrPC surface inh: inactive; GDH-TPI counter-1: inactive; Mtb FBA inh conf: 113; GDH-TPI counter-2: 83

What do the screens show for `C[C@@H]1CN([C@H](C)CO)C(=O)c2cc(NC(=O)Nc3ccccc3)ccc2O[C@@H]1CN(C)Cc1ccc(-c2ccccc2)cc1`?
TcdB inh: inactive

Results for CCCn1c(=N)c(C#N)cc2c(=O)n3ccccc3nc21 ?
Yp Topo-I inh: inactive; FBA Mtb inh: 34; PrPC surface inh: inactive; GDH-TPI counter-1: inactive; Mtb FBA inh conf: 75; GDH-TPI counter-2: 68

What do the screens show for `C[C@@H]1CCCCO[C@H](CN(C)C(=O)Nc2ccc(C(F)(F)F)cc2)[C@@H](C)CN([C@@H](C)CO)C(=O)c2cc(NC(=O)Nc3ccccc3)ccc2O1`?
TcdB inh: inactive

Results for C[C@H]1CN([C@@H](C)CO)C(=O)c2cc(NC(=O)Cn3cnnn3)ccc2O[C@H]1CN(C)S(=O)(=O)c1cn(C)cn1 ?
TcdB inh: inactive

What do the screens show for `COc1cc(OC)cc(C(=O)NCCNc2nc3cc(C)cc(C)c3cc2C#N)c1`?
Yp Topo-I inh: inactive; FBA Mtb inh: 31; TcdB inh: inactive; PrPC surface inh: inactive; GDH-TPI counter-1: inactive; Mtb FBA inh conf: inactive; GDH-TPI counter-2: inactive

Results for CC(Oc1ccc2c3c(c(=O)oc2c1)CCCC3)C(=O)NCc1ccncc1 (configuration not stated) ?
Yp Topo-I inh: inactive; FBA Mtb inh: 51; TcdB inh: inactive; PrPC surface inh: inactive; GDH-TPI counter-1: inactive; Mtb FBA inh conf: inactive; GDH-TPI counter-2: inactive

How did Cc1nn(-c2ccccc2)c2nc3c(cc12)C(=O)CCC3 do in these assays?
Yp Topo-I inh: inactive; FBA Mtb inh: inactive; TcdB inh: inactive; PrPC surface inh: inactive; GDH-TPI counter-1: inactive

Results for CS(=O)(=O)Nc1ccc(C2=NN(C(=O)c3ccco3)C(c3ccccc3)C2)cc1 (configuration not stated) ?
Yp Topo-I inh: inactive; FBA Mtb inh: inactive; PrPC surface inh: inactive; GDH-TPI counter-1: inactive

How did COc1ccc(-c2c3c(=O)n(C)c(=O)n(C)c3cn2-c2ccccc2)cc1 do in these assays?
Yp Topo-I inh: inactive; FBA Mtb inh: inactive; PrPC surface inh: inactive; GDH-TPI counter-1: inactive

Bioassay records deposited in PubChem by several laboratories.
